Laboratory results from PubChem BioAssay (Tox21).
Records with an inconclusive call do not appear. Calls of active or inactive are those of the source. Unless noted, the call rests on the fitted dose curve; in most records, active means well fitted curve in the direction sought with a large enough effect in the repeat runs; inconclusive means weak or mixed curves; inactive means no such curve, though single readings can be large; an effect the other way counts as inactive or inconclusive.

Legend:
[1] = qHTS assay to identify small molecule agonists of the vitamin D receptor (VDR) signaling pathway - cell viability counter screen (AID 743224); further: nearly all actives have a fitted effect of over 50% in size
Method in brief: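 VDR-bla cells, 4 h after plating, exposed to compounds for 16 h at 37C; viability then read in the same wells as CellTiter-Glo luminescence after 30 min at room temperature, following the bla FRET read.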

[2] = qHTS assay to identify small molecule antagonists of the vitamin D receptor (VDR) signaling pathway - cell viability counter screen (AID 743225); further: nearly all actives have a fitted effect of over 50% in size
Method in brief: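 HEK293T VDR-bla; cpd + 1a,25-(OH)2D3 3 nM final, 16 h 37C/5% CO2; B/G FRET substrate 2 h RT; then CellTiter-Glo 30 min RT, luminescence.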

[3] = qHTS assay to identify small molecule agonists of the NFkB signaling pathway (AID 1159509; active means well fitted curve in the direction sought with a large enough effect in the signal ratio in the repeat runs, not every such curve was filed as active; the % refers to the signal ratio)
Method in brief: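 ME-180 NFkB-bla, 2,000 cells/well, overnight plating; cpd pinned in DMSO, 5 h 37 C; B/G FRET substrate 1.5 h RT; ex 405, em 460/530 nm.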

[4] = qHTS assay to identify small molecule agonists of the NFkB signaling pathway - cell viability counter screen (AID 1159515; calls by dose curve; further: nearly all actives have a fitted effect of over 55% in size)
Method in brief: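 NFkB-bla ME-180 cells, 2,000/well, plated overnight at 37 C; compound added for 5 hr at 37 C. Viability read in the same wells as the bla reporter, by CellTiter-Glo luminescence after 30 min at room temperature.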

[5] = qHTS assay to identify small molecule agonists of the endoplasmic reticulum stress response signaling pathway (AID 1159516; active means well fitted activation curve with a large enough effect in the signal ratio in the repeat runs, not every such curve was filed as active; the % refers to the signal ratio)
Method in brief: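 CellSensor ESRE-bla HeLa cells, 1,500 per well, plated overnight, then exposed to compounds for 5 hr at 37 C. Beta-lactamase reporter read with LiveBLAzer B/G FRET substrate after 2 hr at room temperature, 405 nm excitation, 460 and 530 nm emission.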

[6] = qHTS assay to identify small molecule agonists of the endoplasmic reticulum stress response signaling pathway - cell viability counter screen (AID 1159517; calls by dose curve;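 further: HeLa cells carrying an ER stress response element beta-lactamase reporter; nearly all actives have a fitted effect of over 50% in size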)
Method in brief: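 HeLa cells carrying an ESRE-driven beta-lactamase reporter receive compound for 5 hr at 37 C. Cell viability is then gauged with CellTiter-Glo by luminescence, 30 min at room temperature.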

[7] = qHTS assay to identify small molecule antagonists of the retinoid-related orphan receptor gamma (ROR-gamma) signaling pathway - cell viability counter screen (AID 1159520); further: nearly all actives have a fitted effect of over 50% in size
Method in brief: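 Cytotoxicity was read from cellular ATP (CellTiter-Glo luminescence) after 16 hr at 37 C with 1 uM doxycycline induction. The inducer was added 2 hr after compound transfer to Tet-on ROR gamma CHO cells.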

[8] = molecular target: Nuclear receptor ROR-gamma (Homo sapiens) (UniProt P51449); assay: qHTS assay to identify small molecule antagonists of the retinoid-related orphan receptor gamma (ROR-gamma) signaling pathway (AID 1159521)
Method in brief: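 Cells were plated, rested 4 h at 37 C, exposed to compounds for 2 h, then given 1 uM final doxycycline hyclate to induce RORγ expression. After 16 h, ONE-Glo luminescence from the ROR response element reporter was measured.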

[9] = qHTS assay to identify small molecule agonists of the AP-1 signaling pathway - cell viability counter screen (AID 1159525; calls by dose curve; further: nearly all actives have a fitted effect of over 55% in size)
Method in brief: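 Luminescent ATP readout (Cell Titer Glo, 30 min RT), normalised to DMSO and tetra n-octyl ammonium bromide controls. Cells were ME-180 AP-1-bla in 0.5% dialyzed FBS Opti-MEM, with a 5 h, 37 °C compound exposure.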

[10] = qHTS assay to identify small molecule agonists of the AP-1 signaling pathway (AID 1159526; calls by dose curve)
[11] = molecular target: Retinoic acid receptor RXR-alpha (Homo sapiens) (UniProt P19793); assay: qHTS assay to identify small molecule agonists of the RXR signaling pathway (AID 1159527; calls by dose curve; further: nearly all actives have a fitted effect of over 35% in size)
Method in brief: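 Cells plated at 2,000/well, rested 5 hr at 37 C, pin-dosed with DMSO compound solutions, incubated 16 hr, then loaded with B/G FRET substrate for 2 hr at RT before dual-emission fluorescence reading.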

[12] = qHTS assay to identify small molecule agonists of the RXR signaling pathway - cell viability counter screen (AID 1159529)
Method in brief: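 Steps: seed RXR-alpha-UAS-bla HEK 293T cells in assay medium containing 2% charcoal-stripped FBS; incubate 5 hr; add compounds in DMSO; incubate 16 hr at 37 C; after the bla read, add CellTiter-Glo and read luminescence at 30 min.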

[13] = qHTS assay to identify small molecule antagonists of the retinoid acid receptor (RAR) signaling pathway - cell viability counter screen (AID 1159551); further: nearly all actives have a fitted effect of over 35% in size
Method in brief: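 C3RL4 RARE-luciferase cells, 1,000/well, incubated overnight, then dosed with compound plus 1 uM retinol (final). After 6 hr at 37 C, viability read by CellTiter-Glo ATP luminescence following 30 min at room temperature.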

[14] = qHTS assay to identify small molecule antagonists of the retinoic acid receptor (RAR) signaling pathway (AID 1159552; further: nearly all actives have a fitted effect of over 50% in size)
Method in brief: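 Retinol at 1 uM final stimulated RARE-luciferase expression in C3RL4 cells exposed to test compounds for 6 hr at 37 C. Reduced luminescence, read 30 min after detection reagent, indicated pathway antagonism.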

[15] = qHTS assay to identify small molecule agonists of the retinoic acid receptor (RAR) signaling pathway (AID 1159553); details: C3RL4 RARE luciferase reporter, agonist, 6 h; activation: at 73.3 µM (top of the series)
Method in brief: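 C3RL4 RARE-luciferase cells were seeded at 1,000/well and grown overnight at 37 C, then exposed to compounds for 6 hr at 37 C, 5% CO2. Luciferase reagent was added and luminescence was read after 30 min at room temperature.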

[16] = molecular target: Luciferin 4-monooxygenase (Photinus pyralis) (UniProt P08659); assay: qHTS assay to identify small molecule inhibitors of firefly luciferase (AID 1224835); further: nearly all actives have a fitted effect of over 25% in size; further: potency means the concentration at half of the fitted maximal effect
Method in brief: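 Inhibition of purified Photinus luciferase is measured by luminescence. Substrate levels (D-luciferin, ATP) sit at their KM values. Each compound is tested in a concentration series.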

[17] = qHTS assay to identify small molecule agonists of the constitutive androstane receptor (CAR) signaling pathway - cell viability counter screen (AID 1224836); further: nearly all actives have a fitted effect of over 45% in size
Method in brief: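 Cells were seeded and incubated 4 hrs. Compounds were added across 15 concentrations together with PK11195 at 0.75 uM final. Plates were incubated 23 hrs at 37 C. CellTiter-Fluor was added and fluorescence measured.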

[18] = qHTS assay to identify small molecule antagonists of the constitutive androstane receptor (CAR) signaling pathway - cell viability counter screen (AID 1224837); further: nearly all actives have a fitted effect of over 45% in size
Method in brief: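 HepG2 cells stably carrying hCAR and CYP2B6-2.2kb reporter, stimulated with 50 nM CITCO and compounds at 15 concentrations for 23 h at 37 C. Viability measured by CellTiter-Fluor fluorescence.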

[19] = qHTS assay to identify small molecule antagonists of the estrogen related receptor (ERR) signaling pathway from Tox21 library - cell viability counter screen (AID 1224834); further: nearly all actives have a fitted effect of over 30% in size
Method in brief: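 ERR reporter cells, 2,000 per well, rested 6 h, then exposed to compound in DMSO for 17.5 hours at 37 C. Viability read as fluorescence after 30 min with CellTiter-Fluor.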

[20] = molecular target: Nuclear receptor subfamily 1 group I member 3 (Homo sapiens) (UniProt Q14994); assay: qHTS assay to identify small molecule antagonists of the constitutive androstane receptor (CAR) signaling pathway (AID 1224838); further: nearly all actives have a fitted effect of over 40% in size
Method in brief: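 HepG2 cells stably carrying hCAR and a CYP2B6-2.2kb luciferase reporter, seeded 4 hrs before compound (15 concentrations). Stimulated with 50 nM CITCO for 24 hr at 37 C. ONE-Glo luminescence read after 30 min at room temperature.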

Measured: Potency

Retinoic acid receptor RXR-alpha (Homo sapiens), sequence (P19793 whole entry, looked up): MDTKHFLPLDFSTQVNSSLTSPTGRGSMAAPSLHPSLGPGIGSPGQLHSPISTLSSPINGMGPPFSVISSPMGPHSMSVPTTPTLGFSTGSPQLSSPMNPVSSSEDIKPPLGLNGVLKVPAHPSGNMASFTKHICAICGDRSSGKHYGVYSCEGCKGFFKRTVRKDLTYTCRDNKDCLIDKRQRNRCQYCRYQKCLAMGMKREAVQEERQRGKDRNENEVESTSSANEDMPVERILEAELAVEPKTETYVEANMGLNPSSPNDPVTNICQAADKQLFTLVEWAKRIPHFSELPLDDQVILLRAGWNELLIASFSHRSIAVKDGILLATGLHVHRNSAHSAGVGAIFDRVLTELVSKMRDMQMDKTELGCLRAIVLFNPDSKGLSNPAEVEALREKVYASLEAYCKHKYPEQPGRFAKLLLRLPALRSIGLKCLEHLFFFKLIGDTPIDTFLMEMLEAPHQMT
Nuclear receptor subfamily 1 group I member 3 (Homo sapiens), sequence (Q14994 whole entry, looked up): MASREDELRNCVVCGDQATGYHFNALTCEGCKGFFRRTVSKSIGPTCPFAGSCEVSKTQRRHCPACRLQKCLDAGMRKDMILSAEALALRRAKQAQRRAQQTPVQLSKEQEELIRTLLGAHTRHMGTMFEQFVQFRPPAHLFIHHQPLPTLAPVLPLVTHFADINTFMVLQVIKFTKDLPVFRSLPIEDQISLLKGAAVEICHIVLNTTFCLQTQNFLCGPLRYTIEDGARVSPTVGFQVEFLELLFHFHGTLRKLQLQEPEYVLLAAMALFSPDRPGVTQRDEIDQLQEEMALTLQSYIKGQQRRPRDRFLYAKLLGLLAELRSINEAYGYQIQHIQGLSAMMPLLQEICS
Luciferin 4-monooxygenase (Photinus pyralis), sequence (P08659 whole entry, looked up): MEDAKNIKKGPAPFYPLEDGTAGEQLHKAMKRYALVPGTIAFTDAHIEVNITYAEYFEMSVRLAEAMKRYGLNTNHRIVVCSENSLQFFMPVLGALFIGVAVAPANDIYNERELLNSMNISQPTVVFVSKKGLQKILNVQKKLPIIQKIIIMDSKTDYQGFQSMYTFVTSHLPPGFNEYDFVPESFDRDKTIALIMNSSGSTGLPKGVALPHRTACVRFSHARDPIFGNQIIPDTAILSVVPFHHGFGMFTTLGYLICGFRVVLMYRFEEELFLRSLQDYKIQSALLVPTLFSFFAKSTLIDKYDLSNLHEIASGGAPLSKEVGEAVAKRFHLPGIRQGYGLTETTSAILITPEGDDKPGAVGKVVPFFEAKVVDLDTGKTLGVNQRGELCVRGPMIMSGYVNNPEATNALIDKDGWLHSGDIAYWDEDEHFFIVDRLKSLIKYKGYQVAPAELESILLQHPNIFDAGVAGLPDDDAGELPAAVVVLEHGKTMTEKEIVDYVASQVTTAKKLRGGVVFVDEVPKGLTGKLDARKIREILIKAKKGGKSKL

CC(C)COC(=O)COc1ccc(Cl)cc1Cl
active: [16] 11.2 µM
not listed: [19] | [20]
inactive: all other assays above

CCCCCCCC/C=C\CCCCCCCC(=O)OC[C@@H](O)[C@H]1OC[C@H](O)[C@H]1O
not listed: [2] | [16] | [20]
inactive: all other assays above

CCOc1ccc(NC(=O)OC(C)C)cc1OCC
not listed: [17]
inactive: all other assays above

CC(C)CCCC(C)CC=O (stereo not drawn)
not listed: [18] | [20]
inactive: all other assays above

C1CCN2C[C@@H]3C[C@@H](CN4CCCC[C@@H]34)[C@H]2C1
not listed: [2] | [16] | [17]
inactive: all other assays above

Cc1cc(O)c2c(c1)C(=O)c1cccc(O)c1C2=O
not listed: [2] | [16] | [20]
inactive: all other assays above

O=S(=O)(O)c1cc(O)ccc1O
not listed: [18] | [20]
inactive: all other assays above

C=C(C)C(=O)OC
not listed: [16]
inactive: all other assays above
